Experimental data from ChEMBL document CHEMBL3988442, “University of Dundee, Small-Polar-MMV Screening Library” (2021).

Experiments:
[1] = target: T1, Aspartate--tRNA(Asp/Asn) ligase (Mycobacterium tuberculosis (strain ATCC 25618 / H37Rv)) (UniProt P9WFW3); assay: Assay for Asp RNA synthetase-1 from Mycobacterium tuberculosis; assay type: functional; design: scale not given: direction of the effect not stated beside the values; details: 30 µM; also: in the data most compounds retested in dose-response had high values
T1 sequence (whole entry): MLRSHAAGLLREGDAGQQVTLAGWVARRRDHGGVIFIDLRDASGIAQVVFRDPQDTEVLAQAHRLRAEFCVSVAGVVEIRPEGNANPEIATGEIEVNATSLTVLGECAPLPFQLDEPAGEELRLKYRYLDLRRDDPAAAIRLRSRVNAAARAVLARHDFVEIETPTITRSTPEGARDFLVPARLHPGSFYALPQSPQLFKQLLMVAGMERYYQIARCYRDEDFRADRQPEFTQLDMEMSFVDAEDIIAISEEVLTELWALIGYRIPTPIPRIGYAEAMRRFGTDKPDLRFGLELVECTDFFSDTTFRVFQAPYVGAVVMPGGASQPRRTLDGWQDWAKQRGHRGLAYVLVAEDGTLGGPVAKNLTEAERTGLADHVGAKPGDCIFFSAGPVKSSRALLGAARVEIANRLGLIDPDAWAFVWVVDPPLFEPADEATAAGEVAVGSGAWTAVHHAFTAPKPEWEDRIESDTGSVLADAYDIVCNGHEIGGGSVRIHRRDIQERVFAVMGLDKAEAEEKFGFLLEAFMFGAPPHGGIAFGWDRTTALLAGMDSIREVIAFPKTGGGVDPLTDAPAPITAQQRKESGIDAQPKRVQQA

[2] = target: Shiga toxin 2 (Escherichia coli O157:H7) (UniProt P09385+P09386); assay: E. coli 0.157:H7 Shiga Toxin SOP - stx2 screening assay; assay type: functional; design: scale not given: direction of the effect not stated beside the values; details: 30 µM

| Structure (SMILES) | Percent Effect [1] [%] | Percent Effect [2] [%] |
| --- | --- | --- |
| COc1cccc(CCC2CCCN(C(=O)C3=NN(C)C(=O)CC3)C2)c1 (configuration not stated) | 1.75 | -7.25 |
| O=C(c1ccc(N2CCCC2)nn1)N1CCCC(n2cccn2)C1 (configuration not stated) | 3.23 | 23.7 |
| CC(C)OCCOCc1cccc(NC(=O)NCc2ccccn2)c1 | 8.32 | -20.3 |
| Cc1cc(C)n(CC2CCCN2CCCS(N)(=O)=O)n1 (configuration not stated) | -0.589 | -25.1 |
| Cn1c(Cn2ccnc2)nnc1C1CCCN(C2CCCCC2)C1 (configuration not stated) | -2.02 | -14.9 |
| Cn1cc(NC(=O)N2CCC(CN3CCCC3)CC2)ccc1=O | -3.79 | -22.6 |
| Cc1ccc(C(=O)N2C[C@@H]3OCCN(CCN4CCCC4)[C@@H]3C2)cn1 | -1.02 | 3.78 |
| CCc1[nH]ncc1C(=O)N1CCCC(n2nc(C)nc2C)C1 (configuration not stated) | -1.03 | 12.8 |
| CS(=O)(=O)N1CCOCC2(CN(Cc3ccco3)CCO2)C1 (configuration not stated) | -7.59 | -18.6 |
| CC(c1nc(C2CC2)no1)N1CCN(Cc2ccsc2)CC1 (configuration not stated) | -4.63 | -11.4 |
| c1ccc(C[C@H]2CN(Cc3nccs3)CC[C@H]2OCC2CC2)cc1 | 3.93 | 16 |
| O=C(Cn1ccc2c(Cl)cccc21)N[C@@H](C(=O)O)c1ccccc1 | -6.24 | -13.8 |
| COc1ccc(Br)c(C(=O)N2CCC(c3n[nH]c(C4CC4)n3)CC2)c1 | 0.422 | -39.5 |
| NC(=O)c1ccc(S(=O)(=O)NC2CCN(Cc3ccccc3)C2=O)cc1 (configuration not stated) | -5.17 | 5.52 |
| C=C(C)COCCNC(=O)C1CCCN1C(C)=O (configuration not stated) | -3.43 | -6.8 |
| Cc1cccc(C2(C(=O)NCCCn3cccn3)CC2)c1 | -9.29 | -5.42 |
| COc1ccc(F)cc1C(C)NC(=O)Nc1nnc(C)s1 (configuration not stated) | -0.889 | 15.6 |
| CCc1ccc(O)c(C(=O)NC2CCN(S(=O)(=O)CC)CC2)c1 | -3.5 | -13.2 |
| Cc1cnn(C2CCCN(C(=O)c3cccc(Cn4ccnc4)c3)C2)c1 (configuration not stated) | 0.538 | -30.9 |
| CCOCC(O)CN1CCN(C(=O)c2cc(F)ccc2C)CC1 (configuration not stated) | -0.759 | 9.83 |
| CCc1noc(CN2CCCN(C(N)=O)CC2)n1 | -1.28 | 5.08 |
| Cc1ccc(CC(=O)N2CCCC(c3nc(C)cs3)C2)cn1 (configuration not stated) | 2.77 | 7.66 |
| CC(C)c1nc2n(n1)CC(NCc1nnc(C(C)C)o1)CC2 (configuration not stated) | 5.81 | 19.6 |

| Structure (SMILES) | Percent Effect [1] [%] | Percent Effect [2] [%] |
| --- | --- | --- |
| CN(C)C(=O)N1CCc2c(CNc3ncccn3)cncc2C1 | 0.757 | -10.5 |
| Cn1cnc(S(=O)(=O)N2CCN(Cc3ccco3)CC2)c1Cl | -2.54 | 13.8 |
| COc1ccc(C2SC(C)=Nc3c2c(=O)[nH]n3C2CCCCC2)cc1O (configuration not stated) | 3.89 | -40 |
| COCC1c2c(cnn2CC2CC2)CCN1Cc1cccs1 (configuration not stated) | -0.524 | 0.46 |
| Cc1cnn(CC2CCCN2Cc2nc3ccccc3n2C)c1 (configuration not stated) | 3.43 | -9.07 |
| COc1ncc(NC(=O)Nc2cc(C)ccc2OC)cn1 | 1.65 | -28.6 |
| CC(=O)N1CCCC1c1ccc(C(=O)N2CCOCC2)s1 (configuration not stated) | 2.33 | -18.8 |
| Cc1nc(CN2C(=O)C[C@H]3[C@H]2CCN3C2CCOCC2)cs1 | -3.97 | 9.23 |
| Cc1ccc(C(=O)NS(=O)(=O)c2cccc3cnccc23)c(=O)[nH]1 | 1.11 | 1.19 |
| Cc1nc(CN2CCCN(C(=O)C3(C#N)CCCCC3)CC2)cs1 | 1.34 | 11.8 |
| CC(C)Nc1ncnc2c1CCN(C(=O)c1ccncc1F)CC2 | -1.6 | -6.39 |
| CCn1cnnc1CNC(=O)N1CCOCC1 | -11.7 | 7.05 |
| CN1[C@H](CN2CCCC2)C[C@@H]2CN(C(=O)c3cccn3C)CC[C@@H]21 | 2.46 | -2.89 |
| CN(C)c1ncc(CN2CCC(c3nnsc3S(C)(=O)=O)CC2)cn1 | -3.26 | 1.96 |
| Cn1c(C(F)(F)F)nn(CCNC(=O)c2cnc3ccccc3n2)c1=O | -7.1 | -21.4 |
| CN(C)C(=O)N1CCc2c(nnn2C)C1COCc1ccccc1 (configuration not stated) | 1.92 | -16.6 |
| COc1ccc(CN2CCN(C(C)c3nc(C4CC4)no3)CC2)cc1 (configuration not stated) | -3.61 | 0.241 |
| CC(NC(=O)COc1ccc(F)cc1)c1nnc2n1CCCCC2 (configuration not stated) | 8.46 | 13.1 |
| O=C(c1ccccn1)N1CCn2cnc(COCC3CC3)c2C1 | 1.82 | -5.26 |
| Cc1ccccc1CSc1nc(N)cc(N2CCOC(C(N)=O)C2)n1 (configuration not stated) | 3.12 | -13.5 |
| Cc1cccc(C)c1OCCNC(=O)NC(C)c1nncn1C (configuration not stated) | -2.19 | -46.4 |
| CC(NC(=O)NCc1ccc(Cl)s1)c1ccccn1 (configuration not stated) | -0.451 | -14.6 |
| CC(NC(=O)N(C)CCCOc1ccc(F)cc1)c1nncn1C (configuration not stated) | -2.37 | -11.9 |
